# Assay results taken from the supplement of paper PMC11417369.
# The full ranking holds about 25,000 sequences; the median of “ln(normalized median fluorescence intensity)” is about 9.3, and the highest 2% start at about 10. The sample holds the highest values, similar sequences and a random draw of the others, so the mix is not that of the screen.
# Tested on: PF3D7_0420300 AP2 domain 1 (GST-tagged)
# Assay: gcPBM binding intensity (ln(normalized median fluorescence intensity)); higher = stronger DNA binding
# Summary of the method: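 Binding intensity values are the highest Masliner-normalised natural-log median intensity among replicate spots of either probe orientation. The binding step lasted 1 h in 1× PBS with 1% milk, 0.2 mg/ml BSA, 0.5% salmon testes DNA and 0.03% Triton X-100, using GST-tagged P. falciparum DNA-binding domains expressed in E. coli on an Agilent 4 × 180k array of primer-extended double-stranded 36-bp intergenic genomic probes plus negative controls. Alexa488 anti-GST antibody and a 488 nm scan detected bound protein.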
row,Sequence,gcPBM binding intensity (ln)
1,ACTATTTTCTTCAAAACATGCACCACATAAACATAA [TGCATGCA_site200],9.18
2,GGAAGGATATAACATACACACACACCCATATATATA [CACACA_site9376],10
3,AAAAATTCAATAGGACGTACTAAAACATTCATTAAT [XGTACX_site1712],9.34
4,AAAAATAGACAAAAGAGTACAAGAAAAAAAGGGTTC [XGTACX_site7843],9.86
5,AAAAATTTGGCATACACACACACACGCACACGCACA [CACACA_site6422],10.2
6,AAAAAAAAAAAAAACACACACACACCCACATATACA [CACACA_site2663],10.1
7,TTCATTCTATAAAACACACAAATATTTTTGTATCCC [CACACA_site6458],9.2
8,ATTTTTTTCATAGACACACACAATATATCTGTTTCC [CACACA_site3023],9.83
9,CTAAAATACAGACACACACACACATATATATATATA [CACACA_site4150],9.93
10,AAAATACCCGGACACACACACATATATATATATATT [CACACA_site6137],9.96
11,ATTTTTGTAAATACATGTACATATATATGCATATCC [XGTACX_site6353],9.49
12,TTTATATAATTTTAATGTACATATATATATATAAAT [XGTACX_site4381],8.98
13,TTTTTTTTTTTTTTTTGTACATATATATAAAAAATA [XGTACX_site2772],8.49
14,AAAAAGGGTATTATTACACACACGTAAATATTAATA [CACACA_site101],9.61
15,ATAAAATTTTATATGGGTACATAATATAATATATAT [XGTACX_site8160],9.21
16,CAAAAGGATATGCACACACACACACGGATATTTATA [CACACA_site7099],10.2
17,GAGATAAAATAAAACACACACATATATATATAGAAT [CACACA_site2197],10.1
18,AGAAATTATAAATACCTACACACTTATCAAAATAAA [CACACA_site2264],9.55
19,TAGACTCCCAGACACACACACACACCCATATAATAT [CACACA_site593],10.2
20,TATACAATCTATATAACACACATATTTATATAAAAT [CACACA_site1797],9.46
21,AGATATTTATTGAGTGCATGTTATAAAGGGAAAAAA [TGCATGCA_site88],9.32

row,Sequence,gcPBM binding intensity (ln)
1,TTTTCAGAAAAGAGAAACTTTATTTTTCACAACCGA [TGCATGCA_negctrl_site389],8.85
2,AAAAAAAAAACATACACACACACAAATATTTATATA [CACACA_site437],10.1
3,AAAAAATACAAACACACACACACACCCATATATATA [CACACA_site3560],10.2
4,TAATATATGTATTGCACACCTATAACCATTATTTCT [CACACA_site1498],9.51
5,GAAAAAAAAAAAAAAAAAAAAAGGAAAAAAGTGAAA [CACACA_negctrl_site996],9.21
6,CACAGACACGGACACACACACACACCCAGACACATA [CACACA_site4357],10.2
7,AATTAACAAAAACACACACACACACCGACAAAAAAA [CACACA_site4444],10.3
8,TTATATTAAACAAACACACACATATATATATATATA [CACACA_site2382],9.53
9,TATACATACATACATACACACACACCGATATATACA [CACACA_site8184],10.2
10,TCTTATAAACTCTGCACACATAATATATTAAATGAG [CACACA_site1936],9.31
11,TTTTACTTAAAACACACACACACAAAAAAAAAAAAA [CACACA_site947],9.96
12,AGTATACATATATATACACACACATATATATATATA [CACACA_site7883],9.61
13,ATATATGTAATAAATAGTACACACACACATATATAT [XGTACX_site2817],10.3
14,ATAATATAAACATACACACACACATATATATATATA [CACACA_site5591],10
15,GATGTGTAAATAAGGATATATAACAATCAACAAAAC [XGTACX_negctrl_site494],9.72
16,AACAATATATTGAATAGTACATATATATAAACATAT [XGTACX_site2811],9.46
17,AATACATACAGACACACACACACATATATATATATA [CACACA_site3558],10.1
18,AAAAAAAAAAAACACACACACACACCCATATATAAA [CACACA_site1170],10.2
19,AAAAAAAAAAAAAACACACACACACCCATACAAAAT [CACACA_site1446],10.1
20,AATTAACAAAGACACACACACACACGCACAAAAAAA [CACACA_site6388],10.2
21,TTTTTTTTTTTTTGTAGTACATTATGTATATTTTTA [XGTACX_site7810],9.23

row,Sequence,gcPBM binding intensity (ln)
1,AATGTACACGCACCCACACACAAACAAATATAAATA [CACACA_site7319],9.81
2,GAAAAGAAAAATAAACGTACATAAATATTAACATTA [XGTACX_site8213],9.2
3,TACTTACAGATAATAACACACAAGAAAAAAATAAAA [CACACA_site4716],9.8
4,TACAGACATACATACACACATACATATATATATATA [CACACA_site1940],9.67
5,ACATATTATAGGAATACACACAAAAACTTATCGGTA [CACACA_site7587],9.87
6,CGCATACACAGACACACACACACATATAAATATGTA [CACACA_site6444],9.92
7,TATAAATAAATATACACACACACATATAAATATGTA [CACACA_site6504],10.1
8,AAAAAAAAAAAACATACACACAAATAAATACATACA [CACACA_site6073],9.9
9,CATAAATACAGATATACACACATATATATATATATA [CACACA_site4528],9.45
10,TTTATTAAACTTGACACACACACACCCACATATATA [CACACA_site760],10.2
11,TGAGATAACAAAAGTTGTACTTTTTTTTTTTTTTTT [XGTACX_site3004],8.89
12,ATAAAAAATATCACATAAAATAAAAAAAGAAAGGAT [XGTACX_negctrl_site294],9.62
13,ACCCATATAATATATACACACATATATATATATATA [CACACA_site4731],9.52
14,ATGATCATAAAACACACACACAAAAAAAAAAAAAAA [CACACA_site1805],9.51
15,AAAAAAAAAAAAAAATACAAGCACATTTATATAAGC [GTGCAC_negctrl_site695],9.46
16,GTTATAGAAGCATTCACACACACACCCACATACACA [CACACA_site1465],10.1
17,TATACAGATAAATACACACACACATATATATATATA [CACACA_site4845],10
18,ATAACAAAATAAAACACACACACAAATGTACAGATA [CACACA_site5358],10.3
19,AATATAAGGATATATACACACATAAATACATACATA [CACACA_site7859],9.89
20,ATAAATATTAAAAGTACACACAGATACACTAATTAT [CACACA_site1808],9.75
